Assay results from PubChem BioAssay AID1159580 (chemical genetic matrix, 2015).
Among all 5,500 compounds or so, about 2,000 (36%) were called active. Not shown: some 18% with an inconclusive outcome. No stated cut-off is given here; in the data, active means normalized growth mostly below about 0.91 (no sharp cut-off); inconclusive means no clear call, values can overlap the other calls; inactive means mostly above about 0.92. The list shows a part of the results.

Test: chemical genetic growth profiling, strain panel (AID 1159580);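 further: tested at 20 µM; growth read once vehicle control cultures reached saturation at 30 °C; 1 = growth at the plate median or of vehicle wells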
Settings: S. cerevisiae deletion strains, growth OD
[1] = locus YDL101C, strain DUN1, stronger effect = lower value
[2] = locus YHR030C, strain SLT2, stronger effect = lower value
[3] = locus YJL095W, strain BCK1, stronger effect = lower value
[4] = locus YOR061W, strain CKA2, stronger effect = lower value

Measured: normalized growth

Cc1ccccc1C(=O)N1CCc2c([nH]c3ccccc23)C1C(F)(F)F (centres undefined)
inactive: locus YAR019C, strain CDC15, stronger effect = lower value 0.982 | locus YBL105C, strain PKC1, stronger effect = lower value 0.985 | locus YBR135W, strain CKS1, stronger effect = lower value 0.986 | locus YBR136W, strain MEC1, stronger effect = lower value 0.968 | locus YBR160W, strain CDC28, stronger effect = lower value 0.988 | locus YDL017W, strain CDC7, stronger effect = lower value 0.989 | locus YDL028C, strain MPS1, stronger effect = lower value 0.979 | [1] 0.978 | locus YDL108W, strain KIN28, stronger effect = lower value 0.98 | locus YDL132W, strain cdc53, stronger effect = lower value 0.988 | locus YDL214C, strain PRR2, stronger effect = lower value 0.938 | locus YDR052C, strain DBF4, stronger effect = lower value 0.989 | locus YDR054C, strain cdc34, stronger effect = lower value 0.976 | locus YDR226W, strain ADK1, stronger effect = lower value 0.985 | locus YDR477W, strain SNF1, stronger effect = lower value 0.962 | locus YER123W, strain YCK3, stronger effect = lower value 0.9 | locus YER133W, strain GLC7, stronger effect = lower value 0.948 | locus YFL009W, strain cdc4, stronger effect = lower value 0.979 | locus YFL029C, strain CAK1, stronger effect = lower value 0.972 | locus YFR003C, strain YPI1, stronger effect = lower value 0.987 | locus YFR019W, strain FAB1, stronger effect = lower value 0.954 | locus YFR028C, strain CDC14, stronger effect = lower value 0.978 | locus YGR040W, strain KSS1, stronger effect = lower value 0.927 | locus YGR052W, strain FMP48, stronger effect = lower value 0.955 | locus YGR092W, strain DBF2, stronger effect = lower value 0.978 | [2] 0.881 | locus YHR079C, strain IRE1, stronger effect = lower value 0.878 | locus YHR082C, strain KSP1, stronger effect = lower value 0.927 | locus YHR205W, strain SCH9, stronger effect = lower value 0.83 | locus YIL147C, strain SLN1, stronger effect = lower value 0.976 | [3] 0.908 | locus YJL128C, strain PBS2, stronger effect = lower value 0.927 | locus YJL157C, strain FAR1, stronger effect = lower value 0.976 | locus YJR016C, strain ILV3, stronger effect = lower value 0.989 | locus YJR066W, strain TOR1 (second series), stronger effect = lower value 0.934 | locus YJR066W, strain TOR1, stronger effect = lower value 0.943 | locus YKL048C, strain ELM1, stronger effect = lower value 0.977 | locus YKL067W, strain YNK1, stronger effect = lower value 0.95 | locus YKL101W, strain HSL1, stronger effect = lower value 0.909 | locus YKL193C, strain SDS22, stronger effect = lower value 0.99 | locus YKL203C, strain TOR2, stronger effect = lower value 1.01 | locus YLR133W, strain CKI1, stronger effect = lower value 0.929 | locus YLR403W, strain SFP1, stronger effect = lower value 0.93 | locus YML070W, strain DAK1, stronger effect = lower value 0.905 | locus YMR001C, strain CDC5, stronger effect = lower value 0.97 | locus YMR205C, strain PFK2 (second series), stronger effect = lower value 0.945 | locus YMR277W, strain FCP1, stronger effect = lower value 0.991 | locus YNL006W, strain LST8, stronger effect = lower value 1 | locus YNL020C, strain ARK1, stronger effect = lower value 0.95 | locus YNL161W, strain CBK1, stronger effect = lower value 0.996 | locus YNL183C, strain NPR1, stronger effect = lower value 0.894 | locus YNL207W, strain RIO2, stronger effect = lower value 0.982 | locus YNL222W, strain SSU72, stronger effect = lower value 0.991 | locus YNL307C, strain MCK1 (second series), stronger effect = lower value 0.936 | locus YOL078W, strain AVO1, stronger effect = lower value 0.991 | locus YOL136C, strain PFK27, stronger effect = lower value 0.906 | [4] 0.953 | locus YOR119C, strain RIO1, stronger effect = lower value 0.985 | locus YOR231W, strain MKK1, stronger effect = lower value 0.891 | locus YOR329C, strain SCD5, stronger effect = lower value 0.985 | locus YPL031C, strain PHO85, stronger effect = lower value 0.963 | locus YPL153C, strain RAD53, stronger effect = lower value 0.943 | locus YPL204W, strain HRR25, stronger effect = lower value 0.945 | locus YPL209C, strain IPL1, stronger effect = lower value 0.986 | locus YPR025C, strain CCL1, stronger effect = lower value 0.989 | locus YPR106W, strain ISR1, stronger effect = lower value 0.965 | locus YPR111W, strain DBF20, stronger effect = lower value 0.966 | strain NNK1, stronger effect = lower value 0.967 | strain TSCII, stronger effect = lower value 0.988
active: locus YLR113W, strain HOG1, stronger effect = lower value 0.799 | locus YPL256C, strain CLN2, stronger effect = lower value 0.815

COC(=O)[C@H]1[C@H]2C[C@H]3c4[nH]c5ccccc5c4CCN3C[C@H]2CC[C@@H]1O
inactive: locus YAL013W, strain DEP1, stronger effect = lower value 0.998 | locus YBR021W, strain FUR4, stronger effect = lower value 1 | locus YBR229C, strain ROT2, stronger effect = lower value 1.01 | locus YCL029C, strain bik1, stronger effect = lower value 1 | locus YDL035C, strain GPR1, stronger effect = lower value 1.01 | locus YDL074C, strain BRE1, stronger effect = lower value 1.02 | [1] 1.01 | locus YDL134C, strain PPH21, stronger effect = lower value 1.01 | locus YDL185W, strain tfp1, stronger effect = lower value 1.01 | locus YDL192W, strain arf1, stronger effect = lower value 1 | locus YDR101C, strain arx1, stronger effect = lower value 1.01 | locus YDR150W, strain NUM1, stronger effect = lower value 1.01 | locus YDR162C, strain NBP2, stronger effect = lower value 1.01 | locus YDR318W, strain mcm21, stronger effect = lower value 1 | locus YDR388W, stronger effect = lower value 1 | locus YDR502C, strain sam2, stronger effect = lower value 1.01 | locus YEL061C, strain CIN8, stronger effect = lower value 1.01 | locus YER110C, stronger effect = lower value 1 | locus YER155C, strain BEM2, stronger effect = lower value 1.01 | locus YER167W, strain BCK2, stronger effect = lower value 1.01 | locus YGL078C, strain dbp3, stronger effect = lower value 1.01 | locus YGL086W, strain mad1, stronger effect = lower value 1.01 | locus YGL248W, strain PDE1, stronger effect = lower value 1.01 | locus YGR135W, strain pre9, stronger effect = lower value 0.988 | locus YGR229C, strain SMI1, stronger effect = lower value 1.01 | locus YGR252W, strain gcn5, stronger effect = lower value 0.977 | [2] 1.01 | locus YHR079C, strain IRE1 (second series), stronger effect = lower value 1 | locus YHR094C, strain hxt1, stronger effect = lower value 1 | locus YHR129C, strain ARP1, stronger effect = lower value 1.01 | locus YHR200W, strain rpn10, stronger effect = lower value 1.01 | locus YIL066C, strain RNR3, stronger effect = lower value 1.02 | locus YIL073C, strain SPO22, stronger effect = lower value 1 | locus YIL125W, strain kgd1, stronger effect = lower value 0.999 | locus YIR030C, strain dcg1, stronger effect = lower value 0.999 | [3] 1.02 | locus YJL134W, strain LCB3, stronger effect = lower value 1.01 | locus YJL168C, strain set2, stronger effect = lower value 0.998 | locus YJL187C, strain SWE1 (second series), stronger effect = lower value 1.03 | locus YJR043C, strain POL32, stronger effect = lower value 1.02 | locus YKL009W, strain mrt4, stronger effect = lower value 1 | locus YKL068W, stronger effect = lower value 0.993 | locus YKL085W, strain MDH1 (second series), stronger effect = lower value 1.01 | locus YKL085W, strain MDH1, stronger effect = lower value 1.01 | locus YKL190W, strain CNB1, stronger effect = lower value 1.01 | locus YKR001C, strain vps1, stronger effect = lower value 1.02 | locus YLR039C, strain RIC1, stronger effect = lower value 1.08 | locus YLR058C, strain SHM2, stronger effect = lower value 1.02 | locus YLR102C, strain apc9, stronger effect = lower value 1 | locus YLR262C, strain YPT6, stronger effect = lower value 1.08 | locus YLR268W, strain sec22, stronger effect = lower value 1 | locus YLR330W, strain CHS5, stronger effect = lower value 1.01 | locus YLR342W, strain FKS1 (second series), stronger effect = lower value 0.984 | locus YLR371W, strain rom2, stronger effect = lower value 0.999 | locus YLR418C, strain cdc73, stronger effect = lower value 0.985 | locus YML016C, strain PPZ1, stronger effect = lower value 1.01 | locus YML032C, strain rad52, stronger effect = lower value 0.998 | locus YML124C, strain tub3, stronger effect = lower value 0.993 | locus YMR078C, strain ctf18, stronger effect = lower value 1.01 | locus YMR223W, strain ubp8, stronger effect = lower value 0.992 | locus YMR263W, strain SAP30, stronger effect = lower value 1.01 | locus YMR307W, strain GAS1, stronger effect = lower value 0.95 | locus YNL067W, strain RPL9B, stronger effect = lower value 1.02 | locus YNL233W, strain BNI4, stronger effect = lower value 1.02 | locus YNL250W, strain rad50, stronger effect = lower value 1.02 | locus YNL271C, strain bni1, stronger effect = lower value 1.01 | locus YNL298W, strain CLA4, stronger effect = lower value 0.988 | locus YNL307C, strain MCK1, stronger effect = lower value 1.01 | locus YNR052C, strain pop2, stronger effect = lower value 0.998 | locus YOL012C, strain htz1 0.805 | locus YOL147C, strain pex11, stronger effect = lower value 1.01 | [4] 1.01 | locus YOR069W, strain VPS5, stronger effect = lower value 1.01 | locus YOR136W, strain idh2, stronger effect = lower value 0.998 | locus YOR144C, strain elg1, stronger effect = lower value 1 | locus YOR184W, strain ser1, stronger effect = lower value 1.01 | locus YOR316C, strain cot1, stronger effect = lower value 1.01 | locus YPL241C, strain CIN2, stronger effect = lower value 1.01 | locus YPR119W, strain clb2, stronger effect = lower value 1 | locus YPR141C, strain kar3, stronger effect = lower value 0.992 | locus YPR163C, strain tif3, stronger effect = lower value 1.01 | locus YPR167C, strain met16, stronger effect = lower value 1 | strain wtn01, stronger effect = lower value 1.01
